Each structure is given as a SMILES string. Values joined by “and” are separate entries in the source; they are usually repeats but may differ in a detail not shown here. Equal entries are not always repeated. Results filed as inconclusive are left out. Active and inactive are the calls of the source. Calls come from the whole dose curve; as a rule, active = well fitted curve in the direction sought with a large enough effect; inconclusive = small, poorly fitted or top-dose-only effect, or another doubt; inactive = no such curve, though single readings can be large; an effect the other way counts as inactive or inconclusive.
% is set by controls: 0 for no effect and ±100 for the full control effect; potency is the fitted concentration of half-maximal effect.
Note: nearly all actives have a fitted effect of over 70% in size.

One assay is described as follows: Primary qHTS for inhibitors of nuclear receptor binding SET domain protein 2 (NSD2) in an isogenic RCH-ACV NSD2 p.E1099K mutant (9B) (AID 1645876). The conditions noted are these: RCH-ACV NSD2 E1099K (9B) viability, CellTiter-Glo, 72 h; series mostly up to 44.9 µM; activity change, negative = viability loss: at the top concentration. On the technique in general: Quantitative high-throughput screening tests each substance at several concentrations.
Turning to `COc1ccc([C@@H]2CC(=O)c3c(O)cc(O[C@@H]4O[C@H](CO[C@@H]5O[C@@H](C)[C@H](O)[C@@H](O)[C@H]5O)[C@@H](O)[C@H](O)[C@H]4O)cc3O2)cc1O`, the molecule was classed as inactive.
For `CC(=O)Nc1ccc(NC(=S)NC(=O)c2ccc(C(C)(C)C)cc2)cc1`, the Potency is 1.83 µM (active).
Take `CN[C@@H]1[C@@H](O)[C@@H](O[C@@H]2[C@@H](O)[C@H](O[C@H]3O[C@H](CN)[C@@H](O)[C@H](O)[C@H]3O)[C@@H](N)C[C@H]2NC(=O)C(O)CN)OC[C@]1(C)O` (some centres undefined): the “activity change, negative = viability loss” value was -11.6% (inactive).
On the same count and under the same terms, for `CC[C@H]1OC(=O)[C@H](C)[C@@H](O[C@H]2C[C@@](C)(OC)[C@@H](O)[C@H](C)O2)[C@H](C)[C@@H](O[C@@H]2O[C@H](C)C[C@H](N(C)C)[C@H]2O)[C@](C)(O)C[C@@H](C)CN(C)[C@H](C)[C@@H](O)[C@]1(C)O` the value was -26% (inactive).
With `CO[C@H]1C[C@@H]2CC[C@@H](C)[C@@](O)(O2)C(=O)C(=O)N2CCCC[C@H]2C(=O)O[C@H]([C@H](C)C[C@@H]2CC[C@@H](OC(=O)C(C)(CO)CO)[C@H](OC)C2)CC(=O)[C@H](C)/C=C(\C)[C@@H](O)[C@@H](OC)C(=O)[C@H](C)C[C@H](C)/C=C/C=C/C=C/1C`, the Potency is 0.204 µM (active).
For the molecule `CN(C)CCOc1ccc(/C(=C(/CCCl)c2ccccc2)c2ccccc2)cc1`, the “activity change, negative = viability loss” value is -17.5% (inactive).
Consider `CC[C@H](CC[C@@H](C)[C@H]1CC[C@H]2[C@@H]3CC=C4C[C@@H](O)CC[C@]4(C)[C@H]3CC[C@]12C)C(C)C`, for which the molecule was called inactive.
In the case of `C[C@H]1O[C@@H](O[C@H]2[C@@H](O)C[C@H](O[C@H]3[C@@H](O)C[C@H](O[C@H]4CC[C@@]5(C)[C@H](CC[C@@H]6[C@@H]5C[C@@H](O)[C@]5(C)[C@@H](C7=CC(=O)OC7)CC[C@]65O)C4)O[C@@H]3C)O[C@@H]2C)C[C@H](O)[C@@H]1O`, the Potency was 40.9 nM (active) and 66.1 nM (active).
On to `N[C@@H](Cc1cc(I)c(Oc2ccc(O)c(I)c2)c(I)c1)C(=O)O`, for which the “activity change, negative = viability loss” value was -25.1% (inactive).
Consider `C=CC[N+]1([C@H]2C[C@H]3[C@@H]4CC[C@H]5C[C@H](O)[C@@H](N6CCOCC6)C[C@]5(C)[C@H]4CC[C@]3(C)[C@H]2OC(C)=O)CCCC1`, for which the “activity change, negative = viability loss” value was -6.96% (inactive).
Take `CC(C)Cc1ccc([C@@H](C)C(=O)NS(C)(=O)=O)cc1`: the call was inactive.
Regarding `CCC[C@@H]1C[C@@H](C(=O)N[C@@H]([C@H]2O[C@H](SC)[C@H](O)[C@@H](O)[C@H]2O)[C@H](C)Cl)N(C)C1`, the “activity change, negative = viability loss” value is -6.39% (inactive).
In the case of `CC(=O)NCCCS(=O)(=O)O`, the “outcome” value was “inactive [at 17.3 µM]”.
`C=C1[C@H](CO)[C@@H](O)C[C@@H]1n1cnc2c(=O)[nH]c(N)nc21`: the “activity change, negative = viability loss” value was -22.2% (inactive).

The nature of another assay: Primary qHTS for inhibitors of nuclear receptor binding SET domain protein 2 (NSD2) in an RCH-ACV wild type WT cells (2C) (AID 1645877). Conditions: RCH-ACV (leukaemia line) NSD2 WT (2C) viability, CellTiter-Glo, 72 h; series mostly up to 44.9 µM; activity change, negative = cell killing: at the top concentration.
Take `COc1ccc([C@@H]2CC(=O)c3c(O)cc(O[C@@H]4O[C@H](CO[C@@H]5O[C@@H](C)[C@H](O)[C@@H](O)[C@H]5O)[C@@H](O)[C@H](O)[C@H]4O)cc3O2)cc1O`: the molecule was called inactive.
As for `CC(=O)Nc1ccc(NC(=S)NC(=O)c2ccc(C(C)(C)C)cc2)cc1`, the Potency was 3.25 µM (active).
For the molecule `CC[C@H]1OC(=O)[C@H](C)[C@@H](O[C@H]2C[C@@](C)(OC)[C@@H](O)[C@H](C)O2)[C@H](C)[C@@H](O[C@@H]2O[C@H](C)C[C@H](N(C)C)[C@H]2O)[C@](C)(O)C[C@@H](C)CN(C)[C@H](C)[C@@H](O)[C@]1(C)O`, the “activity change, negative = cell killing” value was -28% (inactive).
`CO[C@H]1C[C@@H]2CC[C@@H](C)[C@@](O)(O2)C(=O)C(=O)N2CCCC[C@H]2C(=O)O[C@H]([C@H](C)C[C@@H]2CC[C@@H](OC(=O)C(C)(CO)CO)[C@H](OC)C2)CC(=O)[C@H](C)/C=C(\C)[C@@H](O)[C@@H](OC)C(=O)[C@H](C)C[C@H](C)/C=C/C=C/C=C/1C`: the Potency is 0.574 µM (active).
Turning to `CC[C@H](CC[C@@H](C)[C@H]1CC[C@H]2[C@@H]3CC=C4C[C@@H](O)CC[C@]4(C)[C@H]3CC[C@]12C)C(C)C`, the “activity change, negative = cell killing” value was -19.2% (inactive).
On to `C[C@H]1O[C@@H](O[C@H]2[C@@H](O)C[C@H](O[C@H]3[C@@H](O)C[C@H](O[C@H]4CC[C@@]5(C)[C@H](CC[C@@H]6[C@@H]5C[C@@H](O)[C@]5(C)[C@@H](C7=CC(=O)OC7)CC[C@]65O)C4)O[C@@H]3C)O[C@@H]2C)C[C@H](O)[C@@H]1O`, for which the Potency is 51.5 nM (active) and 118 nM (active).
As to `N[C@@H](Cc1cc(I)c(Oc2ccc(O)c(I)c2)c(I)c1)C(=O)O`, the “activity change, negative = cell killing” value is -22.7% (inactive).
The same measure, in the same setting: with `C=CC[N+]1([C@H]2C[C@H]3[C@@H]4CC[C@H]5C[C@H](O)[C@@H](N6CCOCC6)C[C@]5(C)[C@H]4CC[C@]3(C)[C@H]2OC(C)=O)CCCC1` the figure was 0.222% (inactive); with `CC(C)Cc1ccc([C@@H](C)C(=O)NS(C)(=O)=O)cc1`, 1.14% (inactive).
On the same count and under the same terms, for `CCC[C@@H]1C[C@@H](C(=O)N[C@@H]([C@H]2O[C@H](SC)[C@H](O)[C@@H](O)[C@H]2O)[C@H](C)Cl)N(C)C1` the value was -6.41% (inactive); for `CC(C)(C)c1ccc(CN2CCN(C(c3ccccc3)c3ccc(Cl)cc3)CC2)cc1` (centres undefined), -18.4% (inactive).
The same measure, in the same setting: with `C[C@]12CC[C@@H]3c4ccc(OC(=O)c5ccccc5)cc4CC[C@H]3[C@@H]1CC[C@@H]2O` the figure was -23.1% (inactive).
Consider `C=C1CC[C@H](O)CC1=C/C=C1\CCC[C@]2(C)[C@@H]([C@H](C)/C=C/[C@H](C)C(C)C)CC[C@@H]12`, for which the Potency was 20.5 µM (active).
For the molecule `CC(=O)NCCCS(=O)(=O)O`, the “outcome” value was “inactive [at 17.3 µM]”.
For `C=C1[C@H](CO)[C@@H](O)C[C@@H]1n1cnc2c(=O)[nH]c(N)nc21`, the “activity change, negative = cell killing” value is -17.5% (inactive).

The values above are taken from PubChem BioAssay (NCATS).
